From PubChem BioAssay
Pf Dd2 growth = blocks in vitro growth of P. falciparum Dd2. P. falciparum Dd2 growth, SYBR Green, 72 h. Potency, µM (highest dose often 28.9 µM), for inactives: at the top dose activity, negative = inhibition, most hits filed as inhibitors. 120,000 tested, 4.3% active. AID 1347417; active means well fitted inhibition curve with a large enough effect;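 further: plate controls were DMSO vehicle for no effect and reference drug for full effect; nearly all actives have a fitted effect of over 65% in size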
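Readout: SYBR Green fluorescence, 485 nm excitation, 535 nm emission, after ~16 h lysis at 37C. Before that, Dd2-infected red cells (2.5% hematocrit) grew 72 h with compound, 29 uM top final concentration.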
* marks the source's active call; other numbers are inactive results; i = inactive; [ ] = another dose, or the depositor's remark. This is one part of a sample in which hits are shown more often than they occur. Potency means the concentration at half of the fitted maximal effect.

SMILES	Pf Dd2 growth
CCOc1ccc(CCNC(=O)CCCc2nnc3n(CC)c(=O)c4sccc4n23)cc1	i
C=C[C@H]1CN2CC[C@H]1C[C@@H]2CNCc1ccc(SC)cc1	7.1µM*
CCOC(=O)CCNC(=O)N1CCC[C@H](n2c(=O)n(CC3CC3)c3cccnc32)C1	-15%
CN(C)c1ccc(CN2CCCC3(C2)C(=NC2CCCCC2)NC(=O)N3c2cc(F)cc(F)c2)cc1 (stereo not given)	5.6µM*
CCN(c1ccccc1)S(=O)(=O)c1nnc(NC(=O)COc2ccc(OC)cc2)s1	-8%
O=C(Nc1ccc(F)cc1)C1CCCN1c1nc2ncccc2o1 (stereo not given)	12%
CCC1CN(C(=O)c2cccc3c2OCC3)CCC(=O)N1Cc1ccccc1 (stereo not given)	-13%
Cc1cccc2c1nc1n2[C@@H](CNCc2cccnc2)COC1	-2%[44.1 µM]
COCCN1C(=O)CS(=O)C12CCN(C(=O)Nc1cccc(F)c1)CC2 (stereo not given)	8%
O=C1NC(=NC2CCCCC2)C2(CCN(Cc3ccsc3)C2)N1c1cc(F)cc(F)c1 (stereo not given)	6%
CN1CC2(CCN(C(=O)CCCc3ccccc3)CC2)CC1C(=O)N1CCOCC1 (stereo not given)	2.2µM*
CCc1ccc(NC(=O)Cn2c(=O)n(CCC(=O)N3CCc4ccccc4C3)c(=O)c3ccccc32)cc1	39%
O[C@H]1[C@H](NCC2CCCC2)[C@@H](c2ccccc2)C[C@H]1O	1.8µM*
Cc1cnc(C2CC2)n1C1CCCN(C(=O)CC(C)C)C1 (stereo not given)	-7%
Cn1cc(CCCC(=O)NCc2ccccc2Cl)c2ccccc21	-2%
CCc1nc2c(c(-c3ccc(Cl)cc3)n1)CN(C(=O)Nc1ccccc1)CC2	11µM*
CC(=O)Nc1ccc(OCC(=O)NCCc2cccs2)nc1	2%
O=C(COc1ccccc1Cl)Nc1nc2c(s1)CCCC2	41%
CCOCC(=O)N1CCCCCNC(=O)[C@@H]2CCCC[C@@H]21	0%
COc1ccc(NC(=O)c2oc3ccc(S(=O)(=O)N4CCCCC4)cc3c2C)cc1Cl	11µM*
COc1cccc(CN2CCCC(N3CCN(c4cccc(C(F)(F)F)c4)CC3)C2)c1O (stereo not given)	0.4µM*
COc1cc2c(cc1OCC1CC1)NC(=O)C21CCN(c2ncc(F)cn2)CC1	i
Cn1cc(-c2cc(=O)c3ccnc(-c4cccc5[nH]ccc45)c3o2)cn1	i
COc1ccccc1CNC(=O)CCn1c(=O)c2ccccc2n(CC(=O)Nc2ccc(C)cc2)c1=O	26%
COc1ccccc1C(=O)N1CCC2(CC1)c1nccn1-c1ccccc1CN2C	i[5.79 µM]
SMILES	Pf Dd2 growth
c1ccc(-c2ccc(CN3CCCC3)cc2)c(CN2CCOCC2)c1	8.9µM*
Cc1ccc(NC(=O)N2CCc3c(C(=O)NCCc4ccccn4)cccc32)cc1	-18%
Clc1ccc(CNc2nc(-c3ccccc3)no2)cc1	11µM*
CCOC(=O)c1ccc(NC(=O)C2=C(C)C(=O)OC23CCCCCC3)cc1	23%
O=C(Cn1ccn2nc(-c3ccccc3)c(CO)c2c1=O)Nc1ccc(F)c(F)c1	18%
COc1ccc(CN2CC(CNc3ccccc3)C3(C2)CN(c2ccccc2)C3)cc1O (stereo not given)	3.5µM*
Cn1nc(C(=O)N2CCN(c3ccccc3F)CC2)c2c1-c1ccccc1SC2	15%
CCc1[nH]c2c(CNC(=O)CC3NC(=O)c4ccccc43)cc(C)cc2c1C (stereo not given)	-1%
O=C(O)Cn1ccc2cc(OCCc3cccc(-c4ccccc4)c3)cnc21	i
CCCNC(=O)C[C@@H]1CCN(C(=O)c2cccnc2)C[C@@H]1CC	-17%[44.1 µM]
CCOC(=O)Cn1c(=O)n(-c2ccccc2OC)c2nc(-c3ccccc3F)nc(C(N)=O)c21	-30%
CC(C)N1C(=O)C2(CCCC2)C1C(=O)NCCN1CCC(N2CCCCC2)CC1 (stereo not given)	-3%
CCCCN1C(=O)C(NC(=O)c2ccc(C(C)(C)C)cc2)(C(F)(F)F)C(C(=O)OC)=C1C (stereo not given)	9%
CCOc1ccc(C(=O)Nc2ccc(S(=O)(=O)N(Cc3ccccc3)c3ccccc3)cc2)cc1	10µM*
O=C(Nc1cccnc1)[C@@H]1C[C@@H](c2ccc(F)cc2)N(Cc2ccccc2)C1	7.1µM*
Cn1ncc(N2CCOC(CCNC(=O)C3(C)CC3)C2)cc1=O (stereo not given)	5%
Cc1noc([C@@H]2CN(C(=O)Cc3c[nH]c4ccccc34)C[C@H]2CO)n1	-11%
CN1CCN(c2ccc3nnc(-c4cc(C(=O)Nc5cccc(Cl)c5)ccn4)n3n2)CC1	i
CCOc1ccccc1CNC(=O)c1noc(-c2ccc3c(c2)OCO3)n1	-2%
CN(C)CCNC(=O)C1CCN(Cc2cc3ccccc3n2Cc2ccccc2)CC1	6.3µM*
CCN(CC)S(=O)(=O)c1ccc(NC(=O)CN(c2ccccc2)S(=O)(=O)N(C)C)cc1	-26%
CC1CCC2(CC1)OCC(C(=O)NCc1ccccc1F)N2C(=O)c1ccccc1F (stereo not given)	i
CCOC(=O)c1sc2ccccc2c1S(=O)(=O)N1CCN(c2ccccc2F)CC1	-29%
Cc1cc(=O)n(CC(=O)Nc2cc(Cl)ccc2C)c(N2CCc3ccccc3C2)n1	i
COc1ccc(OC)c(CN2CCNc3cnc(Nc4cccnc4)cc3C2)c1	i
SMILES	Pf Dd2 growth
c1ccc(-c2noc(-c3nc(-c4ccncc4)no3)n2)cc1	-15%
Cc1nc(-c2ccc(C(F)(F)F)cc2)cc([C@H]2CN3CC[C@H]2C[C@@H]3CNS(C)(=O)=O)n1	i
CCC(c1cnn(C)c1)n1ccnc1-c1cc(F)c(OC)c(Cl)c1 (stereo not given)	-11%
CC(=O)N1CCc2c(sc3c2c(=O)n(Cc2ccccc2)c(=O)n3Cc2cccc(Cl)c2)C1	10µM*
O=S(=O)(Nc1ccc(Br)cc1)c1ccc2nc(-c3ccccc3)[nH]c2c1	-27%
CCCCNC(=O)Cn1c(=O)cc(C)c2c(C)nn(-c3cccc(Cl)c3C)c21	54%
CCOc1ccc(-c2nonc2NC(=O)c2oc3ccc(Cl)cc3c2C)cc1	33%
COc1ccc([C@@H]2CN(C(=O)Nc3ccc(C)cc3)[C@@H]3C4CCN(CC4)[C@@H]32)cc1	-10%
O=C(C[C@@H]1CCNC[C@@H]1Cc1cc(-c2ccccn2)on1)NCc1ccccc1	i
Cc1ccc2nc(NC(=O)CSc3nccn3-c3ccc(Cl)cc3)sc2c1	i
CCN1CCCCC12Cc1ccccc1CN(C(=O)Cc1ccc(OC)cc1)C2 (stereo not given)	11µM*
CS(=O)(=O)NC[C@H]1C[C@@H]2CCN1C[C@@H]2CN1CCc2ccccc2C1	-16%[44.1 µM]
COC(=O)c1ccc(NC(=O)N2CC(Oc3cccc(-c4nc(C)no4)c3)C2)cc1	-19%[5.79 µM]
CCOc1ccc(NC(=O)CN(c2ccc(C)cc2)S(=O)(=O)c2cccs2)cc1	0%
COCc1noc([C@@H]2CN(Cc3ccc4c(c3)CCO4)C[C@H]2C(N)=O)n1	-22%
Cc1nc(-c2ccccc2Br)cc([C@H]2CN3CC[C@H]2C[C@@H]3CNC(=O)NC2CCCCC2)n1	i
COc1ccccc1NC(=O)N1CCC(N(C(=O)C2CC2)C2CCOCC2)CC1	4.5µM*
CC(=O)c1cccc(-n2c(=O)c3c4c(sc3n(Cc3cccc(C)c3)c2=O)CN(C(C)=O)CC4)c1	-24%
